Results on 12 compounds are retold here after PubChem BioAssay (NCATS).

Records with an inconclusive call do not appear. The source made the active and inactive calls. Calls come from the whole dose curve; as a rule, active = well fitted inhibition curve with a large enough effect; inconclusive = small, poorly fitted or top-dose-only effect; inactive = flat fitted curve, though single readings scatter. Numbered stars: 1 amine (or outer) side, 2 acyl side, 3 side chain; on linkers, the order of the positions; unused ones are H or OH. Bridge positions count the residues as written; N and C are the ends. Square brackets hold non-standard residues; d marks the D form. Peptide text beside a SMILES is read from it. I, II: the chains in the order shown. Actinocin(9to1) = Cc1c2oc3c(C)ccc(C(=O)[*:1])c3nc-2c(C(=O)[*:2])c(N)c1=O; NMeV = CN[C@H](C(=O)O)C(C)C; Sar = CNCC(=O)O

Assay in all cases: qHTS profiling for inhibitors of Plasmodium falciparum proliferation (AID 504749); note: nearly all actives have a fitted effect of over 60% in size
Holding throughout (conditions): P. falciparum in erythrocytes, SYBR Green DNA, 72 h; series mostly up to 28.7 µM
On the technique in general: Quantitative high-throughput screening tests each substance at several concentrations.

In test [1] the test system is CP237. In a few lines:
(§1)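 Three-day growth assay of blood-stage parasites in erythrocytes (0.3% parasitemia, 2.5% hematocrit) at 37 C, 5% CO2, quantified by SYBR Green DNA staining after overnight detergent lysis.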

For test [2], the system named is CP238. In a few lines: as §1
The subject of test [3] is CP247. The essentials: as §1
The subject of test [4] is CP250. In a few lines: as §1
Test [5] deals with CP252. In a few lines: as §1
In test [6] the test system is CP256. In a few lines:
as §1

Test [7] concerns CP260. The essentials:
as §1

Test [8] relates to CP262. The essentials:
as §1

Test [9] deals with CP265. In a few lines: as §1
In test [10] the test system is CP266. In a few lines: as §1
Test [11] deals with CP268. In a few lines:
as §1

The test system of test [12] is CP269. In a few lines: as §1
Test [13] relates to CP286. In a few lines: as §1
Test [14] concerns CP291. The essentials: as §1
Test [15] deals with CP297. In a few lines:
as §1

Test [16] has as its system CP305. In a few lines:
as §1

In test [17] the test system is CP315. In a few lines: as §1
The test system of test [18] is CP325. In a few lines: as §1
Test [19] relates to CP329. The essentials: as §1
The subject of test [20] is CP335. The essentials: as §1
Potency is the fitted concentration of half-maximal effect.

Turning to `C[C@@H]1C(=O)NC2=Nc3cccc(Cl)c3CN21`, the Potency entry in [1], in test [2], in [3], in test [4], in test [5] and in test [6] was “inactive” throughout. Moreover, the Potency entry in test [7], in test [8], in [9], in test [10], in test [11] and in [12] was “inactive” each time. The Potency result in test [13], in [14], in [15], in [16], in test [17] and in [18] was “inactive” in each case. For the same compound, the Potency result in [19] and in [20] was “inactive” throughout.
As for `CC1=C(C(=O)OC(C)C)C(c2cccc([N+](=O)[O-])c2)C(C(=O)OC2CN(C(c3ccccc3)c3ccccc3)C2)=C(N)N1` (configuration not stated), the Potency in [1] is 12600 nM (active); in test [2], 8.91 µM (active); in test [3], 10 µM (active); in [4], 8.91 µM (active); in test [5] it was 10 µM (active); in [6] it was 4.47 µM (active). The Potency in [7] was 6.31 µM (active); in test [8], 12 µM (active); in test [9], 7.94 µM (active); in [10] it was 9.53 µM (active); in test [11] it was 9.53 µM (active); in test [12], 8.49 µM (active). In addition, the Potency in test [13] was 5.01 µM (active); in [14], 8.49 µM (active); in test [15], 13.5 µM (active); in test [16], 7.57 µM (active); in test [17] it was 13.5 µM (active); in test [18], 6.01 µM (active). In addition, the Potency is 6.01 µM (active) in [19] and 4.78 µM (active) in test [20].
Regarding `C=CCc1ccc(O)c(OC)c1`, the Potency entry in test [1], in test [2], in test [3], in test [4], in test [5] and in test [6] was “inactive” each time. Also, the Potency result in [7], in test [8], in test [9], in test [10], in [11] and in test [12] was “inactive” throughout. The Potency result in [13], in test [14], in [15], in test [16], in [17] and in test [18] was “inactive” throughout. The Potency result in test [19] and in test [20] was “inactive” each time.
Consider `O=C(Nc1ccc(Cl)c(Cl)c1)C1CC1`, for which the Potency result in [1], in test [2], in test [3], in [4], in [5] and in [6] was “inactive” throughout. Moreover, the Potency result in test [7], in test [8], in [9], in [10], in test [11] and in test [12] was “inactive” in each case. For the same compound, the Potency result in test [13], in test [14], in [15], in test [16], in [17] and in test [18] was “inactive” each time. The Potency entry in test [19] and in [20] was “inactive” throughout.
Consider `CCCCC(CC)CN=C(N)NC(N)=NCCCCCCN=C(N)NC(N)=NCC(CC)CCCC` (configuration not stated), for which the Potency in [1] was 1260 nM (active); in [2], 1 µM (active); in [3], 1.12 µM (active); in test [4], 0.891 µM (active); in test [5] it was 1.26 µM (active); in [6] it was 3.55 µM (active). The Potency in [7] was 1.12 µM (active); in test [8], 1.07 µM (active); in test [9], 3.55 µM (active); in test [11], 1.69 µM (active); in test [12] it was 1.51 µM (active); in test [13], 0.631 µM (active). The Potency in test [14] is 1.69 µM (active); in test [15], 3.38 µM (active); in test [16], 1.69 µM (active); in test [17], 1.35 µM (active); in test [18] it was 1.2 µM (active); in [19], 1.51 µM (active). The Potency in [20] is 1.51 µM (active).
On to `Cc1c2oc3c(C)ccc(C(=O)N[C@@H]4C(=O)N[C@H](C(C)C)C(=O)N5CCC[C@H]5C(=O)N(C)CC(=O)N(C)[C@@H](C(C)C)C(=O)O[C@@H]4C)c3nc-2c(C(=O)N[C@@H]2C(=O)N[C@H](C(C)C)C(=O)N3CCC[C@H]3C(=O)N(C)CC(=O)N(C)[C@@H](C(C)C)C(=O)O[C@@H]2C)c(N)c1=O` (I: T[dV]P[Sar][NMeV] / II: T[dV]P[Sar][NMeV]; ester I:1-I:C, II:1-II:C; linker I:N-II:N via Actinocin(9to1)), for which the Potency is 0.0708 nM (active) in test [1]; 0.0018 µM (active) in [2]; 0.0071 µM (active) in test [3]; 0.0035 µM (active) in test [4]; 0.0056 µM (active) in test [5]; 0.0079 µM (active) in test [6]. The Potency in test [7] is 0.0035 µM (active); in test [8], 0.0034 µM (active); in test [10], 0.0085 µM (active); in [11], 0.0067 µM (active); in test [12], 0.006 µM (active); in [13], 0.0035 µM (active). For the same compound, the Potency in test [14] was 0.0054 µM (active); in [15] it was 0.006 µM (active); in [16], 0.0054 µM (active); in test [17], 0.0076 µM (active); in test [18] it was 0.0054 µM (active); in [19], 0.006 µM (active). Besides, the Potency in test [20] is 0.0019 µM (active).
`NC(CO)(CO)CO`: the Potency entry in test [1], in test [2], in [3], in [4], in test [5] and in [6] was “inactive” in each case. In addition, the Potency result in test [7], in test [8], in test [9], in test [10], in test [11] and in [12] was “inactive” in each case. For the same compound, the Potency entry in [13], in test [14], in [16], in test [17], in test [18] and in test [19] was “inactive” in each case. Also, the Potency entry in test [20] was “inactive”.
As to `Cc1ccnc(NS(=O)(=O)c2ccc(N)cc2)n1`, the Potency entry in [1], in test [2], in test [3], in [4], in test [5] and in test [6] was “inactive” each time. For the same compound, the Potency result in test [7], in test [8], in test [9], in [10], in [11] and in test [12] was “inactive” in each case. Besides, the Potency result in [13], in test [14], in test [15], in [16], in test [18] and in test [19] was “inactive” throughout. In test [20], the Potency result is “inactive”.
`CCN(CC)C(=O)N1CCN(C)CC1`: the Potency result in [1], in [2], in test [3], in [4], in test [5] and in test [6] was “inactive” each time. The Potency entry in test [7], in test [8], in [9], in [11], in [12] and in test [13] was “inactive” in each case. For the same compound, the Potency result in [14], in [15], in [16], in test [17], in test [18] and in [19] was “inactive” in each case. For the same compound, in test [20], the Potency entry was “inactive”.
As to `COc1cccc2c1C(=O)c1c(O)c3c(c(O)c1C2=O)C[C@@](O)(C(C)=O)C[C@@H]3O[C@H]1C[C@H](N)[C@H](O)[C@H](C)O1`, the Potency is 1000 nM (active) in test [1]; 3.98 µM (active) in [2]; 1.41 µM (active) in test [3]; 1 µM (active) in test [4]; 1.12 µM (active) in test [5]; 1 µM (active) in test [6]. Also, the Potency in [7] was 1.12 µM (active); in test [9], 2 µM (active); in [10], 8.49 µM (active); in test [11], 6.01 µM (active); in test [12], 4.78 µM (active); in test [13], 2 µM (active). The Potency in test [14] is 5.36 µM (active); in [15], 7.57 µM (active); in test [16], 4.78 µM (active); in [17], 7.57 µM (active); in [18] it was 8.49 µM (active); in [19], 6.01 µM (active). Further, the Potency in test [20] is 4.78 µM (active).
With `COc1cc2c(cc1OC)C(C(C(=O)N(CCc1ccc(OC)c(OC)c1OC)CCc1ccc(OC)c(OC)c1OC)c1ccccc1)=NCC2` (configuration not stated), the Potency in [1] was 2000 nM (active); in [2], 6.31 µM (active); in test [3] it was 4.47 µM (active); in [4], 7.08 µM (active); in [5], 5.01 µM (active); in test [6], 5.62 µM (active). Further, the Potency is 3.55 µM (active) in test [7]; 9.53 µM (active) in [8]; 7.94 µM (active) in test [9]; 13.5 µM (active) in [11]; 6.75 µM (active) in test [12]; 7.94 µM (active) in test [13]. For the same compound, the Potency is 15.1 µM (active) in test [14]; 3.38 µM (active) in test [15]; 15.1 µM (active) in test [16]; 13.5 µM (active) in [17]; 16.9 µM (active) in [18]; 13.5 µM (active) in test [19]. Further, the Potency in test [20] was 5.36 µM (active).
With `O=C1c2ccccc2C(=O)C1c1ccccc1`, the Potency result in test [1], in test [2], in test [3], in [4], in [5] and in test [6] was “inactive” throughout. The Potency entry in test [7], in test [8], in test [9], in test [11], in [12] and in [13] was “inactive” in each case. For the same compound, the Potency result in test [14], in [15], in test [16], in test [17], in test [18] and in test [19] was “inactive” each time. In addition, the Potency result in test [20] was “inactive”.
